# Data as given in PubChem BioAssay (Tox21).
# Inconclusive results are not listed. A call without a number means that no potency is given here. Unmarked numbers belong to inactive results. Active and inactive are the calls of the source. Calls follow the shape of the dose curve; as a rule, active = well fitted inhibition curve with a large enough effect in the repeat runs; inconclusive = weak or mixed curves; inactive = no such curve, though single readings can be large or run the other way.
# Target: Cytochrome P450 1A2 (Homo sapiens) (UniProt P05177)
# Sequence (P05177 whole entry, looked up): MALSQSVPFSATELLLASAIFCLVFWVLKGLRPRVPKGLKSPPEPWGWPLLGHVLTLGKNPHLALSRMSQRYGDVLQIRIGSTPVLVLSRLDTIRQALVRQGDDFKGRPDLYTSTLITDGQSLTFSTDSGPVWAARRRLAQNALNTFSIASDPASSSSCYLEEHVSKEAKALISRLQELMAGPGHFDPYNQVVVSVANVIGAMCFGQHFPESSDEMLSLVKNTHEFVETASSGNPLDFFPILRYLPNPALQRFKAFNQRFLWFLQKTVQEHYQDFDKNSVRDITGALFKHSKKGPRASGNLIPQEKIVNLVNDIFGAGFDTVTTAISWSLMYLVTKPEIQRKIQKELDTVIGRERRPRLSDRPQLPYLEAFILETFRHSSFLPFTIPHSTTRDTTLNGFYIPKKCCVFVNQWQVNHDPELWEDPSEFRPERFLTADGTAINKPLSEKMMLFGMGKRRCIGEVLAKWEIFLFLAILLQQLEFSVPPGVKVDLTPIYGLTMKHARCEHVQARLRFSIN
# Test: Cytochrome P450 Family 1 Subfamily A Member 2 (CYP1A2) small molecule antagonists: luciferase reporter qHTS assay (AID 1671199); also: nearly all actives have a fitted effect of over 50% in size
# Conditions: P450-Glo CYP1A2 enzyme, luciferin luminescence, 1 h; series mostly up to 115 µM
# From the text: National Center for Advancing Translational Sciences [NCATS]
# U.S. Environmental Protection Agency [EPA]
# National Institutes of Environmental Health Sciences [NIEHS]
# National Toxicology Program [NTP]
# U.S. Food and Drug Administration [FDA]
# Cytochrome P450 (CYP) enzymes are membrane-bound hemeproteins that play a key role in metabolism of drugs and xenobiotics. Evaluation of the effect of chemicals on CYP isozymes is useful to minimize the adverse drug reactions and toxicities in drug development process. Tox21 chemicals were tested for their effect on CYP enzyme activities by using P450-Glo (TM) screening systems (Promega Corporation, Madison, WI). These systems provide a luminescent method containing proluciferin substrates and are converted to luciferin products by CYP isozymes. The luciferin products formed are detected with a luciferin detection reagent, and the amount of light produced is proportional to CYP activity. P450-Glo (TM) CYP1A2 screening system (Catalog. No. V9770) was used to detect the compounds that interfere in CYP1A2 activity. The positive control compound used for CYP1A2 assay is furafylline (Sigma-Aldrich, St. Louis, MO).
# Tox21 Assay Protocol Summary:
# Two ul of enzyme-substrate mix was dispensed into medium binding white/solid 1536-well plates (Greiner Bio-One North America Inc., Monroe, NC) using a BioRaptr Flying Reagent Dispenser (FRD, Beckman Coulter, Brea, CA). Compounds dissolved in DMSO and positive control (furafyllline) were transferred to the assay plates at 23 nl using a Pintool station (Wako, San Diego, CA). The assay plates were incubated at room temperature for 10 min. Then 2 ul of NADPH regeneration solution was added to each well of the assay plates using an FRD and incubated at room temperature for 1 h. The reaction was stopped by adding 4 ul of detection reagent using an FRD and after 20 min incubation at room temperature the luminescence signal was measured using a ViewLux plate reader (Perkin Elmer, Shelton, CT). Data were expressed as relative luminescence units.
# Potency is read from the fitted curve at half-maximal effect.
Compound,Potency,"activity change, negative = inhibition"
O=C(O)P(=O)(O)O,inactive,–
CCOC(=O)COc1ccc2c(C)c(CCN(CC)CC)c(=O)oc2c1Cl,inactive,–
CCCCC(CC)CCC(CC(C)C)OS(=O)(=O)O (stereo not given),inactive,–
CC(CN1CC(=O)NC(=O)C1)N1CC(=O)NC(=O)C1 (stereo not given),inactive,–
CCCCCCCCOCCC#N,inactive,–
CC(C)(C)C(=O)CCc1ccc(Cl)cc1,22.4 µM (active),–
CCCCCCC(=O)c1ccccc1,50.2 µM (active),–
C[n+]1ccccc1/C=N/O,inactive,–
O=CN1CCCCC1,inactive,–
CCCCC(CC)COC(=O)CC#N (stereo not given),35.6 µM (active),–
CC[N+](C)(CC)CC,inactive,–
Clc1cc(Cl)c(Cl)c(Cl)c1Cl,inactive,–
CC[C@@]1(c2ccccc2)NC(=O)N(C)C1=O,inactive,–
C[C@@H]1CC[C@@]2(OC1)O[C@H]1C[C@H]3[C@@H]4CC[C@H]5C[C@@H](O)CC[C@]5(C)[C@H]4CC(=O)[C@]3(C)[C@H]1[C@@H]2C,–,10.1% [at 10.5 µM]
CCCOc1ccc(C(=O)OCCN(CC)CC)cc1N,17.4 µM (active),–
O=C1CCCc2c(O)cccc21,34.7 µM (active),–
CCCC(C)C(O)CC (stereo not given),inactive,–
CCCCCCCC(=O)N(C)C,inactive,–
CN(C)CCc1c[nH]c2ccc(C[C@H]3COC(=O)N3)cc12,inactive,–
CN(C)CCC[C@@]1(c2ccc(F)cc2)OCc2cc(C#N)ccc21,inactive,–

Compound,Potency,"activity change, negative = inhibition"
O=C(O)Cc1ccccc1Oc1ccc(Cl)cc1Cl,inactive,–
Cc1cc(C)c(N)c(Cl)c1,2.83 µM (active),–
CC(=O)SCC(CC(=O)c1ccc(C)cc1)C(=O)O (stereo not given),inactive,–
CCOCCOCCOC(C)=O,inactive,–
COc1cc(S(N)(=O)=O)cc(C(=O)O)c1OC,inactive,–
COC(=O)c1cc(Cl)c(NC(C)=O)cc1OC,2.45 µM (active),–
COC(=O)N/N=C/c1c[n+]([O-])c2ccccc2[n+]1[O-],inactive,–
CC(C)(O)CCCC1=CCC(C=O)CC1 (stereo not given),38 µM (active),–
CCN1CCN(C(=O)N[C@@H](C(=O)N[C@@H]2C(=O)N3[C@@H]2SC(C)(C)[C@H]3C(=O)O)c2ccccc2)C(=O)C1=O,inactive,–
COC(=O)c1ccc(C(=O)O)cc1,inactive,–
CCNC(=O)C(C)OC(=O)Nc1ccccc1 (stereo not given),35.6 µM (active),–
CC(C)(C)C(=O)CC(=O)C(C)(C)C,inactive,–
Cc1ccc(NC(N)=O)cc1,40.2 µM (active),–
C[C@@H]1NC(=O)[C@@H](N)CNC(=O)[C@H](C2CCNC(N)=N2)NC(=O)/C(=C/NC(N)=O)NC(=O)[C@H](CNC(=O)C[C@@H](N)CCCN)NC1=O (stereo not given in full),–,10.4% [at 0.435 µM]
CSC(=O)c1cccc2nnsc12,0.71 µM (active),–
C=CC(=O)OCCOCCOCC,inactive,–
CCCCCCCCS(=O)(=O)O,inactive,–
C/C(Cl)=C/CCl,inactive,–
CN(C)CCCN(C)C,1.95 µM (active),–
CC(C)OC(=O)C(C(=O)OC(C)C)=C1SC=CS1,13.8 µM (active),–
